Assay results published in PubChem BioAssay AID1259374 (The Scripps Research Institute Molecular Screening Center, 2018).
Among all 650,000 compounds or so, about 5,900 (0.91%) were called active. No stated cut-off is given here; in the data, active means inhibition above about 50%; inactive means the rest. For the sample, actives were picked, then their nearest neighbours and some compounds at random.

target: Microphthalmia-associated transcription factor (Homo sapiens) (UniProt O75030); assay: MITF inhibitors, primary screen, biochemical, AlphaScreen, human (AID 1259374); details: AlphaScreen MITF homodimerization, bead proximity signal; at 2.6 µM; stronger effect = higher value;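 further: 0% = vehicle wells with protein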
Sequence (O75030 whole entry, looked up): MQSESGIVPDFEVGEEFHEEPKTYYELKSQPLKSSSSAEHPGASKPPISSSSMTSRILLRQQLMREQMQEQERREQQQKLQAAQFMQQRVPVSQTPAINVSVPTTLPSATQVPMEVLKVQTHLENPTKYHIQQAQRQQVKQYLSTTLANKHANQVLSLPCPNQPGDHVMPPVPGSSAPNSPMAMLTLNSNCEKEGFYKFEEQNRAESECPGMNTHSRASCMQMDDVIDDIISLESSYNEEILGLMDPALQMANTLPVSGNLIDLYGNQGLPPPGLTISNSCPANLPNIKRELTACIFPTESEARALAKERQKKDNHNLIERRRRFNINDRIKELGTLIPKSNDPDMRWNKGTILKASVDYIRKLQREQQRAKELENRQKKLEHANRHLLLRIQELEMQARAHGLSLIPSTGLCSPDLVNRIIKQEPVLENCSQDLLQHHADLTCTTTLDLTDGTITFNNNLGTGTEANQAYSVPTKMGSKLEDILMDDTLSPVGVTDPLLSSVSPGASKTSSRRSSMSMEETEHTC

Question: Which inhibition does the source give for `CCN(CC)C(=O)C1CCCN(Cc2ccc([N+](=O)[O-])cc2)C1` (centres undefined) here?
Answer: 27.7% (inactive)

Question: `CCOc1ccccc1NC(=O)c1ccccc1NC(=O)c1ccc(OC)cc1` was tested. Which inhibition did it give?
Answer: -3.48% (inactive)

Question: With `O=C(O)CN1C(=O)/C(=C\c2cccc(C(=O)O)c2)SC1=S` as the molecule, how does the inhibition read?
Answer: 58.4% (active)

Question: With `CC(=O)c1ccc(NC(=O)C(C)NCc2ccc(Cl)cc2)cc1` (centres undefined) as the molecule, how does the inhibition read?
Answer: 3.65% (inactive)

Question: How did the inhibition turn out when `CCCS(=O)(=O)N1CCN(C(=O)c2cccs2)CC1` was run?
Answer: 16.3% (inactive)

Question: With `CCOc1ccccc1Nc1nnc(Cc2ccc(OC)cc2)c(=O)[nH]1` as the molecule, how does the inhibition read?
Answer: 24.2% (inactive)

Question: `COc1ccccc1N(CN1CCCC1=O)C(=O)c1cc(C)cc(C)c1` was tested. Which inhibition did it give?
Answer: 3.77% (inactive)

Question: `C=C(C)CN(CC)C(=O)C1CCN(Cc2cc(OC)ccc2OC)CC1` was tested. Which inhibition did it give?
Answer: 33.5% (inactive)

Question: `Fc1ccccc1OCCCCn1cncn1` was tested. Which inhibition did it give?
Answer: 20.2% (inactive)

Question: Which inhibition does the source give for `Cc1ccc(N2C(=O)CN(S(C)(=O)=O)CC2(C)C(=O)NC2CCCC2)cc1C` (centres undefined) here?
Answer: -2.11% (inactive)

Question: For `COc1cccc(C(=O)NCCSc2ncc(-c3ccc(C)cc3)[nH]2)c1`, which inhibition is on record?
Answer: 8.31% (inactive)

Question: Which inhibition does the source give for `Cc1cc(SCC(=O)N2CCOCC2)nc2ccccc12` here?
Answer: 14.6% (inactive)

Question: Which inhibition does the source give for `CCCn1c(SCC(=O)NC2CCCCC2C)nnc1-c1cccnc1` (centres undefined) here?
Answer: 0.55% (inactive)

Question: For `COc1ccccc1N1C(=O)NC(=O)/C(=C/c2cc(OC)c(O)c([N+](=O)[O-])c2)C1=O`, which inhibition is on record?
Answer: -6.01% (inactive)

Question: With `CC(=O)NC1(c2ccccc2)CCN(C(=O)N(c2ccccc2)c2ccccc2)CC1` as the molecule, how does the inhibition read?
Answer: -5.46% (inactive)

Question: Which inhibition does the source give for `Cc1ccc(NC(=O)c2c(N)sc3c2CCCCC3)cc1` here?
Answer: -9.3% (inactive)

Question: With `COc1ccc(C(=O)NC(NC(=O)c2ccc(OC)cc2)c2cccc(OC)c2)cc1` as the molecule, how does the inhibition read?
Answer: 9.45% (inactive)

Question: Which inhibition does the source give for `O=C(c1ccccc1)N1CCN(Cc2ccc(Cl)cc2)CC1` here?
Answer: 48.9% (inactive)

Question: For `CC(C)NC(=O)/C=C/c1cccc([N+](=O)[O-])c1`, which inhibition is on record?
Answer: -4.32% (inactive)

Question: With `N#Cc1ccc(OCC(=O)Nc2nc(-c3ccccn3)cs2)cc1` as the molecule, how does the inhibition read?
Answer: 64.9% (active)

Question: Which inhibition does the source give for `CCN1CCN(Cc2c(O)ccc3c2O/C(=C\c2cc(OC)ccc2OC)C3=O)CC1` here?
Answer: -14.3% (inactive)

Question: With `COc1ccc(NC(=O)C2(N(C)C(=O)Cn3nnnc3N)CCCCC2)cc1` as the molecule, how does the inhibition read?
Answer: 5.13% (inactive)

Question: For `COc1cc(Br)cc(/C=N\NC(=O)c2ccc(C)nc2)c1O`, which inhibition is on record?
Answer: 60.8% (active)

Question: With `O=C(Nc1ccc(N2CCC(NCc3ccc4c(c3)OCO4)CC2)cc1)C1CCCC1` as the molecule, how does the inhibition read?
Answer: -10.3% (inactive)

Question: How did the inhibition turn out when `CCCOc1ccc(C2C(=O)N(C3CCCCCC3)CC(=O)N2CC2COc3ccccc3O2)cc1OC` (centres undefined) was run?
Answer: 14.9% (inactive)

Question: How did the inhibition turn out when `Cn1c(=O)oc2cc(S(=O)(=O)N3CCC(C(=O)NC(C)(C)C)CC3)ccc21` was run?
Answer: 70.2% (active)

Question: `COc1ccc(CNC(=O)CC(C)C)cc1` was tested. Which inhibition did it give?
Answer: 4.41% (inactive)

Question: How did the inhibition turn out when `COc1cc(CN2CCN(CCO)CC2)c([N+](=O)[O-])cc1OC` was run?
Answer: 13.5% (inactive)

Question: Which inhibition does the source give for `O=C(c1ccc(NC(=S)NCc2ccc(F)cc2)cc1)N1CCCC1` here?
Answer: 22.4% (inactive)

Question: Which inhibition does the source give for `COc1ccc(NC(=O)C2CC(=O)N(c3ccc(Oc4ccccc4)cc3)C2)cc1` (centres undefined) here?
Answer: 12.4% (inactive)

Question: How did the inhibition turn out when `Cc1cc(NC(=O)/C=C/C(=O)N(CC(=O)NC2CCCC2)c2ccc(F)cc2)no1` was run?
Answer: 75% (active)

Question: How did the inhibition turn out when `O=C(Cc1cccc(Cl)c1)NCc1ccccc1` was run?
Answer: -1.38% (inactive)

Question: Which inhibition does the source give for `COc1ccccc1/C=C1\SC(=S)N(CCC(=O)Nc2nc(C)cs2)C1=O` here?
Answer: 13.4% (inactive)

Question: For `O=[N+]([O-])c1ccc(OCc2nnc(SCCN3CCOCC3)n2-c2ccccc2)cc1`, which inhibition is on record?
Answer: 53.2% (active)

Question: How did the inhibition turn out when `Clc1ccc(Cl)c(N2Cc3cc4c(cc3C2)CN(c2cc(Cl)ccc2Cl)C4)c1` was run?
Answer: 4.43% (inactive)

Question: For `O=C(OCC(=O)N1CCN(C(=O)c2ccco2)CC1)c1ccc(O)cc1`, which inhibition is on record?
Answer: -0.03% (inactive)

Question: Which inhibition does the source give for `COc1cc(CN2CCN(Cc3ccc(C)cc3)CC2)c([N+](=O)[O-])cc1OC` here?
Answer: 80.6% (active)

Question: With `O=S(=O)(Oc1cccc2cccnc12)N1CCOCC1` as the molecule, how does the inhibition read?
Answer: -0.47% (inactive)

Question: `c1ccc(-n2cc(CN3CCOCC3)c(-c3ccc4c(c3)OCCO4)n2)cc1` was tested. Which inhibition did it give?
Answer: 61.7% (active)

Question: For `Cc1ccc2nc(CN3CCN(C=O)CC3)nc(N3CCSCC3)c2c1`, which inhibition is on record?
Answer: -5.97% (inactive)

Question: For `COCCn1nnnc1C(c1cccnc1)N1CCN(c2ccccc2OC)CC1` (centres undefined), which inhibition is on record?
Answer: -7.29% (inactive)

Question: How did the inhibition turn out when `CC(=O)c1cccc(-c2ncc(C)c(N)n2)c1` was run?
Answer: 0.72% (inactive)

Question: How did the inhibition turn out when `CCN(CC)c1ccc(NC(=O)c2ccc(OC)cc2)c(C)c1` was run?
Answer: -6.58% (inactive)

Question: How did the inhibition turn out when `O=C(NC1CCCCCC1)C1CCN(S(=O)(=O)c2cccc3nsnc23)CC1` was run?
Answer: -4.57% (inactive)

Question: With `Cc1ccc(/C=C2\N=C(c3cccc(I)c3)OC2=O)cc1` as the molecule, how does the inhibition read?
Answer: 12.7% (inactive)

Question: `O=C(N/C(=C\c1ccccc1F)C(=O)N1CCCCC1)c1ccc([N+](=O)[O-])cc1` was tested. Which inhibition did it give?
Answer: 17.1% (inactive)

Question: Which inhibition does the source give for `COc1cc(OC)c(OC)cc1CN1CCN(C(=O)c2cccs2)CC1` here?
Answer: 35.6% (inactive)

Question: How did the inhibition turn out when `CCN(CC)S(=O)(=O)c1ccc(-c2csc(N3N=C(c4cccc([N+](=O)[O-])c4)CC3c3ccc(F)cc3)n2)cc1` (centres undefined) was run?
Answer: 3.98% (inactive)

Question: For `O=C(O)c1cccc(-n2[nH]c(-c3ccccc3)cc2=O)c1`, which inhibition is on record?
Answer: 7.2% (inactive)

Question: `CCN(CC)c1ccc(C2C3=C(CC(C)(C)CC3=O)Nc3ccccc3N2C(=O)Cc2ccccc2)cc1` (centres undefined) was tested. Which inhibition did it give?
Answer: 2.82% (inactive)

Question: Which inhibition does the source give for `Cc1ccc(OCCCCNCCN2CCOCC2)c(Br)c1` here?
Answer: 65.7% (active)

Question: `COc1ccc(C(=O)Oc2ccc3c(C(F)(F)F)cc(=O)oc3c2C)cc1OC` was tested. Which inhibition did it give?
Answer: 6.47% (inactive)

Question: `Cc1cccc(OCCOCCN2CCC(C)CC2)c1C` was tested. Which inhibition did it give?
Answer: 24.9% (inactive)

Question: For `COC(=O)c1cccc(NS(=O)(=O)c2ccc3ccccc3c2)c1C`, which inhibition is on record?
Answer: 52.5% (active)

Question: Which inhibition does the source give for `C/C(=N\c1ccccn1)c1c(O)c2ccccc2oc1=O` here?
Answer: 5.79% (inactive)

Question: For `O=C(CSc1ccc2nc(-c3ccccc3)cn2n1)Nc1cccc2ccccc12`, which inhibition is on record?
Answer: -15.1% (inactive)

Question: `CC(=O)C1=C(O)C(=O)N(CCCN(C)C)C1c1ccc(Br)cc1` (centres undefined) was tested. Which inhibition did it give?
Answer: 4.38% (inactive)

Question: `COc1ccc(NC(=O)CN2CCN(S(=O)(=O)c3cc(Cl)ccc3OC)CC2)c(OC)c1` was tested. Which inhibition did it give?
Answer: 6.53% (inactive)

Question: For `CCOc1cccc(/C=N/NC(=O)c2ccc(C)nc2)c1O`, which inhibition is on record?
Answer: 49.4% (inactive)

Question: For `COc1cc(C(=O)Nc2cnc(NC(=O)c3ccccc3)cc2C)cc(OC)c1OC`, which inhibition is on record?
Answer: 12.9% (inactive)

Question: Which inhibition does the source give for `O=C(OCCN1CCOCC1)c1c(Cl)nc2sccn12` here?
Answer: 68.3% (active)

Question: Which inhibition does the source give for `COc1ccc(OC)c(CN2CCC3(CCC(CNC(C)=O)O3)CC2)c1` (centres undefined) here?
Answer: -3.91% (inactive)

Question: How did the inhibition turn out when `COc1ccc(CN2CCCC(C(=O)N3CCCCC3)C2)cc1` (centres undefined) was run?
Answer: 57.8% (active)

Question: Which inhibition does the source give for `CC(=O)c1ccc(NC(=O)C(C)NCc2ccc(C)cc2)cc1` (centres undefined) here?
Answer: 76% (active)

Question: With `CC(C)Nc1cc(N2CCC3(CC2)OCCO3)c2noc3c2c1C(=O)c1ccccc1-3` as the molecule, how does the inhibition read?
Answer: 55.8% (active)

Question: Which inhibition does the source give for `CCOC(=O)COc1cc2occ(Oc3cnn(-c4ccccc4)c3)c(=O)c2cc1CC` here?
Answer: 9.58% (inactive)

Question: How did the inhibition turn out when `CCCCC(C(=O)O)N1C(=O)/C(=C2/C(=O)N(C(C)=O)c3ccccc32)SC1=S` (centres undefined) was run?
Answer: 6.57% (inactive)

Question: How did the inhibition turn out when `O=S(=O)(NC1CCCC1)c1ccc(-c2ccc(S(=O)(=O)NC3CCCC3)cc2)cc1` was run?
Answer: -2.79% (inactive)

Question: For `Cn1c(=O)oc2cc(S(=O)(=O)N3CCC(C(=O)NCCC4=CCCCC4)CC3)ccc21`, which inhibition is on record?
Answer: -12.8% (inactive)

Question: `COc1cc(CN2CCCC(CO)C2)c([N+](=O)[O-])cc1OC` (centres undefined) was tested. Which inhibition did it give?
Answer: 12.4% (inactive)

Question: `O=C1Nc2c(Cl)cc(Cl)cc2/C1=N\N=C\c1ccc(O)c(O)c1O` was tested. Which inhibition did it give?
Answer: 80.2% (active)

Question: `CCC(C)NCCOCCOc1cc(C)cc(C)c1C` (centres undefined) was tested. Which inhibition did it give?
Answer: 70.4% (active)

Question: How did the inhibition turn out when `Cc1ccc(OCCCNCCN)c(Br)c1` was run?
Answer: 5.41% (inactive)

Question: For `Clc1ccc(OCCOCCn2ccnc2)c(Br)c1`, which inhibition is on record?
Answer: 46.3% (inactive)
